From PubChem BioAssay (NCATS) come the findings set out here.

Values joined by “and” are separate entries in the source; they are usually repeats but may differ in a detail not shown here. Equal values may be shown once. A number with no mark means an inactive call. Records with an inconclusive call do not appear. Active and inactive are the calls of the source. Unless noted, calls come from the whole dose curve; as a rule, active = well fitted curve in the direction sought with a large enough effect; inconclusive = small, poorly fitted or top-dose-only effect, or another doubt; inactive = no such curve, though single readings can be large; an effect the other way counts as inactive or inconclusive. A value given as a limit tells only on which side of the number the result lay.

A short description of assay [1]: Cell Viability - Jurkat (AID 426;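 active = dose-dependent loss of cell ATP signal giving a full or clear fitted curve, ranked by lower potency value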; note: potency is the fitted concentration of half-maximal effect). To be noted: qHTS. The essentials: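 Cells of the human T-cell leukemia line Jurkat (E6-1) are seeded at 5000 per well, treated with compound across a concentration range for 40 hours at 37 °C, then lysed with CellTiter-Glo; luminescence reports ATP.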
A general note: qHTS replaces the single test concentration by a dilution series.

Assay [2] can be described thus: Cell Viability - Hek293 (AID 427;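 active = compounds whose dose-response curve shows a full or clear partial loss of cell viability, called from curve shape rather than a numeric limit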;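 note: potency is the fitted concentration of half-maximal effect; cells exposed to compound for 40 hours at 37 °C before reading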). To be noted: qHTS. An outline of the steps:
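Luminescent ATP read-out (CellTiter-Glo, 20 min RT) after 40 hr compound exposure at 37 °C in complete medium. Signal normalized to DMSO (basal) and 100 uM tamoxifen (100% inhibition); concentration-response fitted with the standard Hill equation to give AC50.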

A short description of assay [3]: Cell Viability - HepG2 (AID 433; calls by dose curve;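 note: potency is the fitted concentration of half-maximal effect; potency for ATP loss meaning cytotoxicity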). To be noted: qHTS. An outline of the steps:
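In this qHTS format, a 40 h, 37 °C compound incubation of HepG2 cells in complete medium precedes a 20 min CellTiter-Glo step at room temperature. Tamoxifen and doxorubicin serve as positive controls; Hill-equation fits yield AC50.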

A short description of assay [4]: Cell Viability - MRC5 (AID 434; calls by dose curve;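 note: potency is the fitted concentration of half-maximal effect; potency reflects cytotoxicity seen as loss of intracellular ATP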). To be noted: MRC5 lung fibroblast viability, qHTS. The essentials: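 AC50 values come from Hill-equation fits of intracellular ATP loss, measured by CellTiter-Glo luminescence. Normal lung fibroblasts (MRC5) had 40 hr compound treatment at 37 C, normalized between DMSO and 100 uM tamoxifen.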
A short description of assay [5]: Cell Viability - SK-N-SH (AID 435; calls by dose curve;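 note: potency is the fitted concentration of half-maximal effect; compound exposure lasted 40 h at 37 °C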). To be noted: SK-N-SH neuroblastoma cell viability qHTS. An outline of the steps: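 Human neuroblastoma line, 40 h exposure at 37 °C, ATP quantified via luciferase luminescence; DMSO and 100 uM tamoxifen define 0 and 100% inhibition for AC50 fitting.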
Assay [6] is described as follows: NFAT Signaling Pathway (AID 444; active = well fitted curve in either direction with a large enough effect, not every such curve was filed as active;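 note: carbachol stimulus at about its EC50 of 1 µM final; % is set by controls: 0 for no effect and ±100 for the full control effect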). To be noted: Jurkat NFAT-bla M1, carbachol, beta-lactamase ratio, 5 h. The essentials:
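Read-out: CCF4 FRET ratio (460 nm/530 nm) after 1 h RT dye loading, used for %activity and AC50 from titration series. Cells: Jurkat NFAT-β-lactamase/M1 line, treated with compound plus 1 uM carbachol for 5 h, 37 °C.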

The nature of assay [7]: Stat Signaling Pathway (AID 446; active = well fitted curve in either direction with a large enough effect, not every such curve was filed as active;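 note: ME-180 cervical cancer cells given 40 pM IL-6 alongside compound; SIE-controlled beta-lactamase reporter measured as 460/530 nm FRET emission ratio; % is set by controls: 0 for no effect and ±100 for the full control effect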). As to conditions: ME-180 SIE beta-lactamase reporter, IL-6 stimulated, 5 h. The essentials:
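Compound effects on IL-6-induced STAT reporter activity were measured in ME-180 cells. After overnight culture, cells were co-treated with 40 pM IL-6 for 5 hrs before beta-lactamase substrate loading at room temperature.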

In assay [8] the target is Mitogen-activated protein kinase 10 (Mus musculus) (UniProt Q61831). Briefly: JNK3 AlphaScreen Assay (AID 530; active = well fitted curve in either direction with a large enough effect, not every such curve was filed as active;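 note: kinase came from lysate of stimulated human HepG2 cells; signal reports phosphorylation of biotinylated GST-cJun 1-79 at Ser73 with 10 µM ATP; % is set by controls: 0 for no effect and ±100 for the full control effect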). To be noted: JNK3 lysate, c-Jun phosphorylation; series mostly up to 57.1 µM. The essentials:
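qHTS titrations with 15 min compound pre-incubation before adding ATP (10 uM final). Read-out: AlphaScreen of Ser73-phosphorylated biotin-GST-cJun using HepG2 lysate JNK3 activated by IL-1β and TNFα.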
In general terms: Bead proximity is the source of the signal in Alpha formats.

A short description of assay [9]: Cell Viability - N2a (AID 540).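 Note: plate controls were DMSO alone for no effect and tamoxifen control for full effect; nearly all actives have a fitted effect of over 45% in size.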 As to conditions: N2a mouse neuroblastoma cell viability; at 92.2 µM (top of the series). The essentials: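 Cytotoxicity was scored as loss of cellular ATP in N2a cells, a mouse neuroblastoma line. Compounds are applied in a qHTS concentration series for 40 hr at 37 °C.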
Assay [10] can be described thus: Cell Viability - NIH 3T3 (AID 541).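 Note: plate controls were DMSO alone for no effect and tamoxifen positive control for full effect; nearly all actives have a fitted effect of over 25% in size.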 As to conditions: NIH 3T3 cell viability, qHTS; activity change, negative = cytotoxicity: at 92.2 µM (top of the series). The essentials: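 Cells seeded at 1000/well, rested 5 hr at 37 °C, then dosed and incubated 40 hr at 37 °C. CellTiter-Glo added, 20 min room temperature, luminescence read. AC50 by Hill fit.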
Assay [11] in a line: Cell Viability - HUV-EC-C (AID 542). Note: % is set by controls: 0 for no effect and ±100 for the full control effect; nearly all actives have a fitted effect of over 35% in size. To be noted: HUV-EC-C endothelial cell viability, qHTS; series mostly up to 92.2 µM. An outline of the steps: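 Cells were seeded at 1000 per well and incubated 5 hr at 37 °C before compound addition. After 40 hr at 37 °C, CellTiter-Glo reagent was added for 20 min and luminescence read. AC50 values came from Hill-equation modelling.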
Assay [12] can be described thus: Cell Viability - H-4-II-E (AID 543). Note: % is set by controls: 0 for no effect and ±100 for the full control effect; nearly all actives have a fitted effect of over 35% in size. To be noted: H-4-II-E rat hepatoma viability; series mostly up to 92.2 µM. An outline of the steps:
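Cells seeded at 1500 per well and rested 5 hr; compounds added; 40 hr incubation at 37 °C; CellTiter-Glo added, 20 min at room temperature; luminescence read. Hill-equation fits gave AC50.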

A short description of assay [13]: Cell Viability - SH-SY5Y (AID 544).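 Note: 0% = DMSO alone and -100% = 100 µM tamoxifen; nearly all actives have a fitted effect of over 55% in size.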 As to conditions: SH-SY5Y neuroblastoma cell viability; viability change, negative = cytotoxic: at 92.2 µM (top of the series). An outline of the steps:
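Cells were plated at 1500 per well and allowed 5 hr at 37 °C. Compounds were added across a concentration range and incubated 40 hr at 37 °C. CellTiter-Glo was added for 20 min at room temperature before luminescence reading.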

Assay [14] is described as follows: Cell Viability - Renal Proximal Tubule (AID 545).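 Note: 0% = DMSO only and -100% = 100 µM tamoxifen; nearly all actives have a fitted effect of over 40% in size.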 As to conditions: renal proximal tubule cells viability; at 91.7 µM (top of the series) unless noted. An outline of the steps: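 In this qHTS format, normal rat kidney-derived proximal tubule cells in complete culture medium receive compound titrations, then sit 40 hours at 37 °C before luciferase-based ATP quantitation; potency is reported as AC50 from concentration-response curves.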

Assay [15] is described as follows: Cell Viability - Mesenchymal (AID 546).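 Note: cells exposed to compound for 40 hours before reading; 0% = DMSO only and -100% = 100 µM tamoxifen.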 As to conditions: mesenchymal cells viability, qHTS; series mostly up to 91.7 µM. An outline of the steps:
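CellTiter-Glo luminescence (intracellular ATP, 20 min room temperature) after 40 hr compound exposure at 37 °C of 1000 glomerulus-derived human kidney mesenchymal cells/well; AC50 values obtained by fitting qHTS concentration-response data to the Hill equation.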

The target of assay [16] is Cytochrome P450 1A2 (Homo sapiens) (UniProt P05177). In words: p450-cyp1a2 (AID 410; calls by dose curve; note: potency is the fitted concentration of half-maximal effect;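 for activity change, negative = inhibition: -100% = full effect of reference inhibitor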). As to conditions: recombinant CYP1A2, luciferin-ME demethylation, luminescence; series mostly up to 57 µM. An outline of the steps:
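O-Demethylation of luciferin 6' methyl ether by human CYP1A2 is monitored as luciferase luminescence. Substrate sits at Km (100uM); enzyme is 20nM. Values are scaled to 57 uM furafylline as maximal inhibition.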

The target of assay [17] is Glucocorticoid receptor (Homo sapiens) (UniProt P04150). Briefly: GR-GFP Redistribution (AID 450;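 active = compounds whose dose series gives a full or clear partial fitted curve of increased nuclear translocation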; note: potency is the fitted concentration of half-maximal effect). To be noted: U2OS GR-GFP nuclear translocation, laser cytometry, 2 h.
The target is the same in assay [18]. Briefly: GR-EFC Redistribution (AID 451; calls by dose curve; note: potency is the fitted concentration of half-maximal effect). To be noted: CHO-K1 GR-EFC translocation, beta-gal luminescence, 2 h. The essentials: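 Translocation of GR-ED fusion to nuclear EA restores b-gal, read by luminescence after 1 h room-temperature detection. Engineered CHO-K1 biosensor cells, 1,000/well, exposed 2 h at 37 C to titrations up to 46 uM final.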
A short description of assay [19]: AP1 Signaling Pathway (AID 357; active = well fitted curve in either direction with a large enough effect, not every such curve was filed as active;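 note: ME-180 reporter cells stimulated with EGF at its EC50 level; % is set by controls: 0 for no effect and ±100 for the full control effect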). As to conditions: ME-180 (cervical carcinoma) AP-1-bla reporter, EGF-induced, beta-lactamase ratio, 5 h; series mostly up to 17.2 µM. An outline of the steps: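 AP-1-bla ME-180 cells, Opti-MEM + 0.5% dialyzed FBS, plated overnight 37 °C. Cpd titration + EC50 EGF, 5 h 37 °C. CCF4 2.5 h RT; ex 405, em 460/530 ratio → %activity, AC50.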

Cytochrome P450 1A2 (Homo sapiens), sequence (P05177 whole entry, looked up): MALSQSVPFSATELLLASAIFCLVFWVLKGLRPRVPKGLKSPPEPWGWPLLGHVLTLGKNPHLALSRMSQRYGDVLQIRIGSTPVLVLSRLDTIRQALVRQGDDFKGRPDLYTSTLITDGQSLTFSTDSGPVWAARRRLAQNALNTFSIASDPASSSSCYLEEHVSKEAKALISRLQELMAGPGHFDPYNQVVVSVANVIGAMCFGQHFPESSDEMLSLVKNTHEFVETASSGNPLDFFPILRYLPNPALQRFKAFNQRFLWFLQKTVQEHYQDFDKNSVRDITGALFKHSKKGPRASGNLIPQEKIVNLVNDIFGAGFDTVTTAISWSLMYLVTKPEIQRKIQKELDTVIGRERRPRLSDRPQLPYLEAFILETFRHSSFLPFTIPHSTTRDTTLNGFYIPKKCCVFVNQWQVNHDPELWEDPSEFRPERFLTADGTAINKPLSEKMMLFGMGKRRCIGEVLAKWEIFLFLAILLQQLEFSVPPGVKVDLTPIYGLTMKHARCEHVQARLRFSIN
Glucocorticoid receptor (Homo sapiens), sequence (P04150 whole entry, looked up, the tested form may be a part): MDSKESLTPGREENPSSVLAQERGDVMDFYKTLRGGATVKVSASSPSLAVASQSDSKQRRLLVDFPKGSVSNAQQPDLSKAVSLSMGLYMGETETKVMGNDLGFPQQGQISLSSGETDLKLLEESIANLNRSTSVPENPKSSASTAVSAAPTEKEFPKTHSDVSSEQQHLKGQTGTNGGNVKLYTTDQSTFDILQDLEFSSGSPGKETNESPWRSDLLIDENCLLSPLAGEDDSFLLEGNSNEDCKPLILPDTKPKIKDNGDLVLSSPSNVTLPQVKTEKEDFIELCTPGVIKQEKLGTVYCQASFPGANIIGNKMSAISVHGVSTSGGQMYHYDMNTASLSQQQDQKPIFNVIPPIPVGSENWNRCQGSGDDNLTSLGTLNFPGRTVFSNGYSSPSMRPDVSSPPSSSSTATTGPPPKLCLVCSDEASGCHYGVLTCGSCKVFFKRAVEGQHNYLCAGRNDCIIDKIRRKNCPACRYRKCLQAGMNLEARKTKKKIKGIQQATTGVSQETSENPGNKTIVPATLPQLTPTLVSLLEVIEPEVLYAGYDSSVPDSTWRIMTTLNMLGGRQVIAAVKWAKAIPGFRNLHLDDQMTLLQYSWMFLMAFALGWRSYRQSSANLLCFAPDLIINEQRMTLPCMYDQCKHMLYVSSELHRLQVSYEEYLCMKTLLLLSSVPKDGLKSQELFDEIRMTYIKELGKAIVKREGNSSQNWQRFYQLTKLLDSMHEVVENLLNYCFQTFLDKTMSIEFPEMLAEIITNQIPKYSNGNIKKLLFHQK

`CCCC(C)(COC(N)=O)COC(=O)NC(C)C` (centres undefined): the Potency in assay [1], in [2], in [3], in assay [4] and in assay [5] was > 92 µM throughout. Besides, in assay [6] (at 17.2 µM (top of the series)), the activity change, negative = inhibition was -6.68%. In addition, in assay [7] (at 17.2 µM (top of the series)), the activity, negative = inhibition is 5.53%. The outcome in [8], in assay [11] and in [15] was inactive. The activity change, negative = cytotoxicity in assay [9] was 4.75%; in assay [10] it was -2.14%; in [14], 4.58%. In [12], the Potency result was “inactive”. Also, the viability change, negative = cytotoxic in assay [13] was 1.5%.

Consider `NP(N)(=O)NC(=O)c1ccc(F)cc1`, for which the Potency entry in [16] was “inactive”. Moreover, the Potency in assay [17] and in [18] was > 46 µM in each case. Moreover, the outcome in assay [8] was inactive.

With `NCC(CC(=O)O)c1ccc(Cl)cc1` (centres undefined), in [19], the outcome was inactive. The activity change, negative = inhibition in assay [6] (at 17.2 µM (top of the series)) was 12.1%. Further, in [7] (at 17.2 µM (top of the series)), the activity, negative = inhibition was 6.38%. For the same compound, the Potency in assay [17] is > 20.6 µM.

On to `C=C(C)[C@H]1Cc2c(ccc3c2O[C@@H]2COc4cc(OC)c(OC)cc4[C@@H]2C3=O)O1`, for which the Potency in assay [17] and in [18] was > 46 µM each time.

Take `CC(CCc1ccccc1)NC(C)C(O)c1ccc(O)cc1` (centres undefined): the result in [19] was inactive. Also, the activity, negative = inhibition in assay [7] (at 17.2 µM (top of the series)) was 22.4%. The Potency in assay [17] was > 20.6 µM.

In the case of `CCOP(=S)(OCC)Oc1cc(C)nc(C(C)C)n1`, the Potency in assay [1], in assay [2], in [3], in assay [4] and in assay [5] was > 92 µM in each case. In addition, the compound was classed as inactive in assay [8], in [11] and in assay [15]. Moreover, the figures for the activity change, negative = cytotoxicity in assay [9], in [10] and in assay [14] were -3.66%, -10% and -3.55%, respectively. The Potency result in [12] is “inactive”. The viability change, negative = cytotoxic in assay [13] is -9.46%.

`Oc1ccccc1-c1ccccc1`: the Potency in [2], in assay [3], in [4] and in assay [5] was > 92 µM each time. Besides, the outcome in [8], in assay [11] and in assay [15] was inactive. The activity change, negative = cytotoxicity was -8.25% in assay [9]; -15.3% in assay [10]; -16.3% [at 91.7 µM, primary cells of rat origin] in [14]. For the same compound, in assay [12], the Potency entry was “inactive”. The viability change, negative = cytotoxic in assay [13] is -9.19%.

Take `Cc1ncc(CNC(=O)N(CCCl)N=O)c(N)n1`: the result in assay [19] and in assay [8] was inactive. In addition, in assay [6] (at 38 µM (top of the series)), the activity change, negative = inhibition is 3.51%. Further, the activity, negative = inhibition in [7] (at 38 µM (top of the series)) is -6.98%. In addition, the Potency in assay [17] and in assay [18] was > 46 µM in each case.

On to `CN(C)CCN(C)CCc1ccc(Cl)c(Cl)c1`, for which the Potency in assay [17] and in assay [18] was > 46 µM each time. For the same compound, in assay [8], the compound was classed as inactive.

With `C#CCN(C)[C@H](C)Cc1ccccc1`, the figures for the Potency in assay [16], in assay [17] and in assay [18] were 12.6 µM (active), > 46 µM and > 46 µM, respectively. In addition, the compound was called inactive in [8].

In the case of `O=c1[nH]c2ccccc2n1C1CCN(CCCC(c2ccc(F)cc2)c2ccc(F)cc2)CC1`, the Potency in [16] is 20 µM (active) and 31.6 µM (active); in assay [17] it was > 46 µM and > 20.6 µM; in [18] it was > 46 µM and > 20.6 µM. Moreover, the compound was classed as inactive in [8].

In the case of `OCCOc1ccccc1`, the Potency in assay [1], in assay [2], in assay [3], in [4] and in assay [5] was > 92 µM each time. The call in assay [8], in assay [11] and in [15] was inactive. In addition, the activity change, negative = cytotoxicity in assay [9] is -13.3%; in assay [10], -18.9%; in assay [14], -6.83%. The Potency result in assay [12] is “inactive”. Moreover, the viability change, negative = cytotoxic in [13] is -18.2%.

As for `O=P1(NCCCl)OCCCN1CCCl` (centres undefined), the outcome in [19] and in [8] was inactive. In addition, in [6] (at 17.2 µM (top of the series)), the activity change, negative = inhibition is -9.45%. In addition, the activity, negative = inhibition in [7] (at 17.2 µM (top of the series)) was -3.9%. The Potency in [17] and in assay [18] was > 20.6 µM in each case.
